RE007 growth inh = less growth of the S. pombe RE007 Vpr strain | S. pombe RE007 Vpr strain, BacTiter-Glo ATP luminescence, 24 h | Potency, µM (titrated, usually from 92.2 µM), without a hit: at the top dose activity change, negative = less growth, actives largely listed as inhibitors | actives 0.21% (n = 360,000); active = well fitted falling curve with a large enough effect; inconclusive = small, poorly fitted or top-dose-only effect; inactive = no such curve, though single readings can be large or run the other way; also: potency is read from the fitted curve at half-maximal effect; % is scaled to controls: 0 for no effect and ±100 for the full control effect; nearly all actives have a fitted effect of over 50% in size
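Fission yeast strain RE007, carrying one chromosomally integrated HIV-1 vpr copy, was seeded at OD 0.01 in PMG+AL medium with 23 nL pinned compound. After 24 h at 30 °C and 99% humidity, viability was read by BacTiter-Glo luminescence.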
TbPYK inhibitor = inhibitors of Trypanosoma brucei pyruvate kinase; Q57TT1; TbPYK enzyme, Kinase-Glo Plus ATP luminescence, 45 min; Potency, µM (top dose mostly 76.8 µM), for the others: at the highest dose activity, negative = inhibition, actives largely listed as inhibitors; actives 0.12% (n = 410,000); also: potency is read from the fitted curve at half-maximal effect; % is scaled to controls: 0 for no effect and ±100 for the full control effect; nearly all actives have a fitted effect of over 50% in size
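ADP (130 uM final) triggers the TbPYK reaction after compound addition; incubation is 45 min at room temperature. Kinase-Glo Plus is then added and luminescence imaged. Normalized data are fitted to concentration-effect curves.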
LmPK inh = inhibitors of Leishmania mexicana pyruvate kinase; Q27686; purified LmPK, Kinase-Glo ATP luminescence, 1 h; Potency, µM (series often up to 57.5 µM), inactives show at the highest dose activity change, negative = inhibition, actives largely listed as inhibitors; actives 0.37% (n = 290,000); AID 1721; also: potency is read from the fitted curve at half-maximal effect; % is scaled to controls: 0 for no effect and ±100 for the full control effect
Target sequence (Q27686 whole entry, looked up): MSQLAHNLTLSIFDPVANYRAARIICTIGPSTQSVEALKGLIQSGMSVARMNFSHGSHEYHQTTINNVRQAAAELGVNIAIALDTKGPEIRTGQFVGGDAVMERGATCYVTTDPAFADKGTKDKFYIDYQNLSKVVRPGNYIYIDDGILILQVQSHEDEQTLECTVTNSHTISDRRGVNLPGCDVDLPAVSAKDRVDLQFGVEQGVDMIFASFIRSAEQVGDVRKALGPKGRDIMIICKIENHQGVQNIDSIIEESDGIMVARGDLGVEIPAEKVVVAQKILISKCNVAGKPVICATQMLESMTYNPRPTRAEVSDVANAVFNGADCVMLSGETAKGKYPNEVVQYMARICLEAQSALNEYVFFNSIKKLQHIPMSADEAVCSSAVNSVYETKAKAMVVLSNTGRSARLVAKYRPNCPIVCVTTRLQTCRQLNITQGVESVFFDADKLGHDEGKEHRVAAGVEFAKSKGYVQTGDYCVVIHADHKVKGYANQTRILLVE
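Kinase-Glo luminescence read after 1 h RT reaction of 0.1 nM LmPK with 0.5 mM PEP and 0.1 mM ADP. Activity scaled between uninhibited and enzyme-free controls.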
Cycloheximide cs = affects cycloheximide protein synthesis inhibition readout, counter-screen; max response, %; cell reporter, cycloheximide protein synthesis inhibition counterscreen; actives 12% (n = 300,000); in the data active = max response mostly above about 13%, no sharp cut-off; inactive = mostly below about 14%; also: read at 38.3 µM for the half of the compounds with a filed dose; 0% is about no effect
Shiga toxin inh = blocks Shiga toxin action in Vero cells. inhibition, % at 38.7 µM. actives 9.2% (n = 290,000). Vero cells, Shiga toxin protein synthesis inhibition reporter. AID 2315; in the data active = inhibition mostly above about 28%, no sharp cut-off; inactive = mostly below about 43%; also: 0% is about no effect
FBPA Giardia inh = inhibitors of Giardia lamblia fructose-1,6-bisphosphate aldolase | A8B2U2 | purified Giardia FBPA | Potency, µM (highest dose often 59.6 µM), without a hit: top-dose activity, negative = inhibition, actives largely listed as inhibitors | actives 0.71% (n = 290,000) | AID 2451; also: potency is read from the fitted curve at half-maximal effect; % is scaled to controls: 0 for no effect and ±100 for the full control effect; nearly all actives have a fitted effect of over 55% in size
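Giardia FBPA (40 nM reagent) was preincubated 10 min at RT with compound (up to 57.5 uM final), then substrate plus GAPDH/TPI/NAD/arsenate coupling system with diaphorase/resazurin was added; resorufin fluorescence (525/598 nm) was read after 20 min.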
An asterisk follows results filed as active; ? = inconclusive; / = no result shown; [ ] = dose if it differs, or a comment. Shown is part of a subset that was picked to be rich in hits. Unless noted, calls follow the shape of the dose curve; as a rule, active = well fitted curve in the direction sought with a large enough effect; inconclusive = small, poorly fitted or top-dose-only effect, or another doubt; inactive = no such curve, though single readings can be large; an effect the other way counts as inactive or inconclusive.

SMILES	RE007 growth inh	TbPYK inhibitor	LmPK inh	Cycloheximide cs	Shiga toxin inh	FBPA Giardia inh
C/C(=N\Nc1ccccc1)c1cccc(N)c1	11%	-8%	-1%	23*	40	-13%
COc1ccc(C(=O)Nc2nc(-c3cccs3)c(NC(C)=O)s2)cc1	-10%	-4%	0%	-2	38	2%
CC(=O)N(C)c1ccc(NC(=O)c2ccc([N+](=O)[O-])cc2Cl)cc1	27%	-4%	-4%	17	66*	2%
COc1cc(N(C(C)=O)c2ccc(O)c(C(=O)O)c2)c2ncccc2c1	0%	-2%	/	/	/	/
CC(=O)Nc1ccccc1C(=O)C(=O)Nc1ccc(C)c(F)c1	?	-5%	9%	59*	103*	-4%
CN(C)c1ccc(NS(=O)(=O)c2cc(Cl)ccc2Cl)cc1	-18%	-24%	-6%	21*	33	-6%
COc1ccc(C(=O)COC(=O)c2ccccn2)c(OC)c1	-4%	-6%	/	/	/	/
CCCc1nc2c(sc3nc4c(cc32)COC(C)(C)C4)c(=O)n1Cc1ccco1	6%	-27%	-1%	1	-4	-6%
COc1ccc(S(=O)(=O)N2CCCCC2)cc1C(=O)N1CCCCCC1	0%	-4%	/	/	/	/
CSc1ccccc1OCc1cc(C(=O)NC2CCOC(C)(C)C2)no1 (stereo not drawn)	?	-5%	3%	22*	97*	3%
Cc1ccc(OCc2nc(-c3ccccc3)no2)c(C)c1	-12%	-7%	-8%	36*	98*	0%
O=C(NCc1cccnc1)c1cc(-c2ccco2)on1	3%	-3%	-4%	44*	75*	-27%
CCCNC(=O)Nc1nc(CC(=O)OCC)cs1	1%	2%	-4%	-1	-11	4%
O=C(O)CC(NNC(=O)c1ccccc1)C(=O)Nc1cccc([N+](=O)[O-])c1 (stereo not drawn)	-5%	4%	6%	23*	72*	-13%
Cc1cc(NC(=O)c2c(Cl)cccc2Cl)no1	9%	5%	6%	-2	-3	2%
CC(C)Oc1ccc(-c2nc(NCC3CCCO3)c3ccccc3n2)cc1 (stereo not drawn)	2%	1%	-2%	20*	47*	-5%
Cc1ccnc(NC(=O)c2c(-c3ccccc3Cl)noc2C)c1	0%	0%	0%	21*	64*	6%
CCSc1ncc(Cl)c(C(=O)Nc2ccc(S(=O)(=O)N3CCCCC3)cc2)n1	/	-1%	/	/	/	/
C[C@@H]1CN([C@H](C)CO)C(=O)c2cc(-c3ccc(C(=O)N(C)C)cc3)cnc2O[C@@H]1CN(C)C(=O)c1cccnc1	17%	-17%	/	/	/	/
CC(=O)c1cccc(NC(=O)N2CCC(c3ccc(C)cc3)C2)c1 (stereo not drawn)	-1%	-1%	5%	27	49*	?
O=C(COC(=O)c1ccc(O)cc1)Nc1cc(C(F)(F)F)ccc1N1CCOCC1	2%	-1%	/	/	/	/
Cc1noc(C)c1COc1cccc(C(=O)Nc2ccc3c(c2)OCO3)c1	-2%	-1%	0%	28*	61*	3%
CSc1ccc(/C=N/N2CCN(Cc3ccccc3)CC2)cc1	-11%	5%	5%	30*	49*	3%
O=C(NCc1nc(-c2ccc(C(F)(F)F)cc2)no1)c1cccs1	-12%	-1%	0%	8.2*	18	-16%
O=c1c(-c2ccc(F)c(F)c2)nc2cncnc2n1C1CC1	/	/	/	/	/	6%
SMILES	RE007 growth inh	TbPYK inhibitor	LmPK inh	Cycloheximide cs	Shiga toxin inh	FBPA Giardia inh
Cc1ccc(S(=O)(=O)Nc2ccccc2F)cc1C(=O)NCc1ccco1	-2%	3%	/	/	/	/
CC(=O)N/N=C\c1ccccc1OC/C=C/c1ccccc1	-11%	-11%	7%	22*	93	-11%
NC(=O)C1=C[C@H](c2ccccc2)C[C@H](OCc2ccc(CO)cc2)O1	-9%	-1%	7%	36*	27*	?
CCOC(OCC)P(=O)(O)CCCNCc1ccc(Cl)c(Cl)c1	/	/	/	/	/	8%
O=C(NCCCCNC(=O)c1ccc(Br)cc1)c1ccc(Br)cc1	-5%	25%	1%	-1	13	5%
Cc1ccc(C(=O)C2CC2)cc1C	1%	-2%	/	/	/	/
Cc1cc(-c2ccccc2)nc(N/N=C/c2ccco2)n1	-2%	?	-3%	36*	85*	-2%
COc1ccc(C(=O)O/N=C(\N)c2ccc(OC)c(OC)c2)c(OC)c1	-18%	-10%	-2%	48*	93*	-1%
Cc1cc2n(n1)SC(Nc1ccc(F)cc1)N2 (stereo not drawn)	8%	-20%	2%	13*	41*	0%
Cc1nc(-c2ccc(Cl)cc2)sc1C1(C)CC(c2cccc(Cl)c2)=NO1 (stereo not drawn)	10%	-10%	3%	17*	32*	-8%
C=C(C)C(=O)C1CCCCC1	/	/	/	/	/	1%
C/C(=N/NC(=O)c1ccncc1)c1ccc(NC(=O)c2ccccc2)cc1	-4%	0%	-12%	9	22	-2%
Cc1cccc(/N=C/c2nc(-c3ccccc3Br)oc2O)n1	-5%	2%	5%	21*	32	-8%
O=C(NNC(=O)c1cccs1)c1ccc(Cl)cc1	11%	-4%	-3%	19*	24	1%
COc1cccc(C(=O)CSc2nnnn2C)c1	-14%	1%	-2%	-3	19	-2%
Cn1c(=O)n(C)c2cc(N3CCOCC3)c(NC(=O)c3ccc(F)cc3)cc21	3%	-3%	6%	-2	2	/
Cc1ccc2nc(-c3ccc(Br)cc3)cc(C(=O)NCC3CCCO3)c2c1 (stereo not drawn)	-11%	4%	/	/	/	/
Cc1c(C(=O)NCC2CCCO2)oc2ccc3c(c12)C(=O)CC(C)(C)O3 (stereo not drawn)	-4%	5%	-5%	40*	75*	3%
Cc1ccc(C2CCN(C(=O)Nc3ccc(F)cc3)C2)cc1 (stereo not drawn)	8%	4%	0%	19*	89*	-5%
O=C(c1ccco1)N1CCN(C(c2cccs2)c2nnnn2C2CCCC2)CC1 (stereo not drawn)	38%	-2%	1%	0	-6	0%
CC(C)(CC(=O)OCC(=O)Nc1ccc(F)c(Cl)c1)CC1=NS(=O)(=O)c2ccccc2N1	/	-4%	/	/	/	/
O=C(NCc1ccco1)c1cc(-c2ccccc2)on1	-17%	1%	-5%	48*	104*	4%
O=c1c2oc3nc4c(cc3c2ncn1CCCc1ccccc1)CCCC4	0%	-8%	0%	20*	70*	-3%
COc1ccc(/C=C/N(CCc2ccc(OC)c(OC)c2)C(C)=O)cc1	/	/	/	/	/	-3%[12.9 µM]
Nc1cccc(-c2nc3ccccc3s2)c1	?	-13%	14µM*	31*	69*	-4%
Cc1cc(C(=O)Nc2nnc(C(F)(F)F)s2)no1	-1%	1%	3%	11	21	-21%
